High-throughput results as filed in PubChem.
3T3 cytotox: NIH 3T3 cell cytotoxicity. NIH 3T3 viability, CellTiter-Glo ATP luminescence, 48-72 h. Potency, µM (doses to about 96.7 µM), usual class: inhibitors. actives 4.3% (n = 94,000). AID 1345082; also: nearly all actives have a fitted effect of over 55% in size
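First NIH 3T3 cells are plated at 400 cells/well; next compound is pinned in; then plates incubate 48 or 72 hr at 37 °C; finally CellTiter-Glo is added and luminescence read after 10 min.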
HEK293 tox: HEK 293 cell cytotoxicity. HEK 293 viability, ATP luminescence (CellTiter-Glo), 48-72 h. Potency, µM (top dose mostly 115 µM), usual class: inhibitors. actives 6.6% (n = 94,000); also: nearly all actives have a fitted effect of over 60% in size
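Cells seeded first (HEK 293, 250 cells/well), then compound added by pintool. Incubation ran 48 or 72 hr at 37 degree Celsius. CellTiter-Glo was added and luminescence imaged after 10 min at room temperature.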
SNCA expr inh: SNCA gene expression inhibition; HEK-293 SNCA-luciferase knock-in, luminescence, 24 h; Potency, µM (doses to about 57.2 µM), actives largely listed as inhibitors; actives 0.17% (n = 140,000); also: nearly all actives have a fitted effect of over 45% in size
IP6K1 inhibitor: IP6K1 kinase inhibition; Q92551; IP6K1 kinase, ADP-Glo luminescence, 2 h; active compounds read low; activity change, % (series mostly up to about 58 µM); actives 0.81% (n = 140,000); AID 1645851; in the data active = activity change below about -25%
Target sequence (Q92551 whole entry, looked up): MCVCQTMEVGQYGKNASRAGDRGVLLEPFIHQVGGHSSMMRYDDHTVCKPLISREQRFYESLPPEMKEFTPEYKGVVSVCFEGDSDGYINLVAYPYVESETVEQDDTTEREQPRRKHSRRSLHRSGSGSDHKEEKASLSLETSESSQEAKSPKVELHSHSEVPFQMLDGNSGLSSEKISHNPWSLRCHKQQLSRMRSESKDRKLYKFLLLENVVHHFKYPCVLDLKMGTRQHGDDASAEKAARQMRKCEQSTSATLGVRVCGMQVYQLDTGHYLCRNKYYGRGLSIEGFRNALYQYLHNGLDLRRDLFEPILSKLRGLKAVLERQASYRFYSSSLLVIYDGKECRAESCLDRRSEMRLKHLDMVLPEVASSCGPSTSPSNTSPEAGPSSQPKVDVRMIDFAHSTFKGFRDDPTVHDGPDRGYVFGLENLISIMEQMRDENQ
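ADP-Glo luminescence measures ADP made by human IP6K1 during a 2 h RT reaction with ATP/IP6 (mix at 1.3 mM/130 uM); top library doses 57.5 and 19.1 uM final.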
FLuc inh: blocks purified firefly luciferase enzyme activity. purified P. pyralis luciferase, luminescence, biochemical. P08659. AID 1347043. actives 2.5% (n = 76,000). Potency, µM (highest dose often 115 µM), hits mostly inhibitors; also: nearly all actives have a fitted effect of over 65% in size
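Cell-free enzyme assay, 10nM P. pyralis luciferase, luciferin and ATP each at 10uM. Inhibition profiled over a 6-point titration, read as luminescence.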
HEK293 viab: counter-screen for SNCA expression inhibitors: cell viability | HEK-293-SNCA-luc viability, GF-AFC fluorescence, 24 h | Potency, µM (highest dose often 57.1 µM), usual class: cytotoxic | actives 0.12% (n = 150,000) | AID 1671193; also: nearly all actives have a fitted effect of over 30% in size
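HEK-293-SNCA-luc cells (1500/well) plated 24 h, then exposed 24 h to a dilution series; GF-AFC added 30 min at 37C, fluorescence 405/540 nm; normalised to medium-only and DMSO wells, Hill fit.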
IP6K1 conf: confirmation of human IP6K1 inhibitors. recombinant IP6K1 kinase, ADP-Glo luminescence, 2 h. actives 13% (n = 1,200). Potency, µM (top dose mostly 49 µM), hits mostly inhibitors. shares compounds with IP6K1 inhibitor; also: nearly all actives have a fitted effect of over 65% in size
Each line names hits and unclear results; the compound was inactive in the other large screens (follow-up assays come after a bar, where shown). Most compounds without a hit are left out; they make up all but 7.3% or so of the library. Unless noted, calls follow the shape of the dose curve; as a rule, active = well fitted curve in the direction sought with a large enough effect; inconclusive = small, poorly fitted or top-dose-only effect, or another doubt; inactive = no such curve, though single readings can be large; an effect the other way counts as inactive or inconclusive.

O=C1NCc2ccccc2CC12CCN(Cc1ccc3ccccc3c1)C2 (centres undefined)	3T3 cytotox inconclusive, HEK293 tox inconclusive (no result: FLuc inh)
CCN1CC(C(=O)N2CCCC(c3ccccc3)(c3ccccc3)C2)CC1=O (centres undefined)	HEK293 tox inconclusive, IP6K1 inhibitor -34 | IP6K1 conf inactive
O=C1CC(c2ccccc2)N(Cc2ccc3c(c2)CCO3)CCCCCCN1 (centres undefined)	HEK293 tox inconclusive
CCCCCCCCCCCCCCCCC(C(=O)O)C(O)(CC(=O)O)C(=O)O (centres undefined)	IP6K1 inhibitor -78 (no result: 3T3 cytotox, HEK293 tox, FLuc inh) | IP6K1 conf 23µM
Cc1ccc(-n2ncc(C(=O)NCc3cccs3)c2C2CCN(C(=O)OC(C)(C)C)CC2)c(C)c1	SNCA expr inh inconclusive, IP6K1 inhibitor -33 (no result: 3T3 cytotox, HEK293 tox, FLuc inh) | IP6K1 conf inactive
CCOC(=O)C1CCCN(C(=O)c2nc3sccn3c2-c2cccc(C(F)(F)F)c2)C1 (centres undefined)	HEK293 tox inconclusive (no result: FLuc inh)
COC(=O)C1=C(C)N=C2SC=C(CC(=O)N3CCCC3)N2C1c1cccc(OC)c1 (centres undefined)	3T3 cytotox inconclusive, HEK293 tox inconclusive
Cc1nn(-c2ccccc2)c2c1C(C)N(C1CN(C(=O)Cc3ccccc3)C1)C2=O (centres undefined)	3T3 cytotox inconclusive, HEK293 tox inconclusive (no result: SNCA expr inh, FLuc inh, HEK293 viab)
O=C1NC(=O)/C(=C/c2ccc3c(c2)OC(F)(F)O3)S1	IP6K1 inhibitor -37 (no result: 3T3 cytotox, HEK293 tox, FLuc inh) | IP6K1 conf inconclusive
Cn1nc(C2CCCN(C(=O)C3CCOCC3)C2)n(C2CCCC2)c1=O (centres undefined)	SNCA expr inh inconclusive
CC(=O)NCCC(=O)N1Cc2ccccc2CC2(CCN(Cc3cccnc3)CC2)C1	none (no result: FLuc inh)
CCCc1nc(C(=O)N2C[C@H](c3cccc(OC)c3)[C@@H](N)C2)cs1	IP6K1 inhibitor -26 | IP6K1 conf inactive
O=C1N[C@@H](Cc2c[nH]c3ccccc23)C(=O)N2CCN(C(=O)c3cccnc3)C[C@@H]12	SNCA expr inh inconclusive
CCCN1CCN(C(=O)c2c(C)oc3c2CN(Cc2cccc(F)c2)CC3)CC1	none
O=C(Nc1noc2ccccc12)c1ccc(F)cc1	IP6K1 inhibitor -48 (no result: 3T3 cytotox, HEK293 tox, FLuc inh) | IP6K1 conf inconclusive
COc1cccc(NC(=O)c2cnc(SCC(=O)N3CCCc4ccccc43)n(C)c2=O)c1	IP6K1 inhibitor -27 (no result: 3T3 cytotox, HEK293 tox, FLuc inh) | IP6K1 conf inactive
O=C1Nc2ccccc2CC12CN(Cc1ccc(F)cc1)C2	HEK293 tox inconclusive (no result: FLuc inh)
COc1cccc(CNc2ncc(-c3ccc(Br)cc3)n2C)c1	IP6K1 inhibitor -35 (no result: 3T3 cytotox, HEK293 tox, FLuc inh) | IP6K1 conf inconclusive
Cc1ccc(Cl)cc1NC(=O)c1oc2c(c1C)-c1[nH]ncc1CC2	IP6K1 inhibitor -40 (no result: 3T3 cytotox, HEK293 tox, FLuc inh) | IP6K1 conf inconclusive
COc1cccc(CC(=O)N2CC(CNc3ccccc3)C3(C2)CN(c2ccccc2)C3)c1 (centres undefined)	3T3 cytotox inconclusive, HEK293 tox inconclusive
Cc1cccc(CCCNC(=O)C2CC(=O)N(Cc3cccnc3)C2)c1 (centres undefined)	none
FC(F)(F)c1ccccc1-c1nc(NCc2ccc(-c3ccc(Cl)c(Cl)c3)cc2)c2ccccc2n1	none (no result: 3T3 cytotox, HEK293 tox, SNCA expr inh, IP6K1 inhibitor, FLuc inh, HEK293 viab) | IP6K1 conf inactive
CSc1ccc(CCNC(=O)Cn2nc(C)n3c(cc4sccc43)c2=O)cc1	IP6K1 inhibitor -80 (no result: 3T3 cytotox, HEK293 tox, FLuc inh) | IP6K1 conf inactive
O=S(=O)(c1ccc(-c2cc(C(F)(F)F)on2)s1)N1CCN(c2cccc(Cl)c2)CC1	IP6K1 inhibitor -33 (no result: 3T3 cytotox, HEK293 tox, FLuc inh) | IP6K1 conf inactive
COc1ccc(C(=O)N2CCC3(CC2)CC(c2nc(C)no2)N(C)C3)cc1 (centres undefined)	none (no result: FLuc inh)
CCCN1C(C(=O)c2ccccc2)=C(OC(=O)COc2ccccc2)c2ccccc2S1(=O)=O	SNCA expr inh inconclusive, IP6K1 inhibitor -28, HEK293 viab inconclusive (no result: 3T3 cytotox, HEK293 tox, FLuc inh) | IP6K1 conf inconclusive
CCCN(CCC)CCNC(=O)c1cc2c(=O)oc3ccc(C)cc3c2s1	IP6K1 inhibitor -25 (no result: 3T3 cytotox, HEK293 tox, FLuc inh) | IP6K1 conf inactive
COc1cc2c(cc1-c1ccccc1)OCC(C)(C)CC2CO (centres undefined)	3T3 cytotox inconclusive, HEK293 tox inconclusive (no result: SNCA expr inh, FLuc inh, HEK293 viab)
NC(=O)Cc1c[nH]c2ncc(-c3cccc(F)c3)cc12	3T3 cytotox 89µM, IP6K1 inhibitor -35 | IP6K1 conf inconclusive
Cc1ccccc1-c1nc(NCc2cccs2)c2ccccc2n1	none (no result: 3T3 cytotox, HEK293 tox, IP6K1 inhibitor, FLuc inh) | IP6K1 conf inactive
CN(CC1CCOC1)C(=O)NCc1ccco1 (centres undefined)	none
O=C(Nc1ccccc1F)C1CCCN(Cc2cccc(-c3cccs3)c2)C1 (centres undefined)	3T3 cytotox inconclusive, HEK293 tox inconclusive (no result: SNCA expr inh, FLuc inh, HEK293 viab)
C#CCNC(=O)C1CCCN(c2nccc(Nc3ccccc3F)n2)C1 (centres undefined)	3T3 cytotox inconclusive, HEK293 tox inconclusive, SNCA expr inh inconclusive (no result: FLuc inh)
O=C(N[C@@H]1CCOC[C@H]1Oc1cccc(F)c1)c1cnc2ccccn2c1=O	IP6K1 inhibitor -42 | IP6K1 conf inactive
COCc1cc(=O)n(CC(=O)N2CCN(c3ccc(F)cc3)CC2)c(N2CCOCC2)n1	none
CCc1ccccc1NC(=O)Nc1cccc(-c2ccc(N3CCOCC3)nn2)c1	3T3 cytotox inconclusive, HEK293 tox inconclusive, IP6K1 inhibitor -26, FLuc inh 1µM | IP6K1 conf inactive
COCCNC(=O)c1nc(-c2ccccc2OC)c2cnccn12	3T3 cytotox inconclusive, HEK293 tox inconclusive
COc1cccc(NC(=O)[C@@H]2C[C@H](c3ccc(F)cc3)N([S+](C)(=O)[O-])C2)c1	HEK293 tox inconclusive
CCOC(=O)C1CCN(C(=O)c2nc3sccn3c2-c2cccnc2)CC1	none (no result: FLuc inh)
COCc1ccc2c(c1)c(OC(C)(C)C(=O)NCCN1CCOCC1)nn2Cc1cccnc1	3T3 cytotox inconclusive
CC(=O)NO	IP6K1 inhibitor -28 (no result: 3T3 cytotox, HEK293 tox, FLuc inh) | IP6K1 conf inactive
Cn1cnc(S(=O)(=O)N2CCCC(c3[nH]ccc3C(N)=O)C2)c1 (centres undefined)	none
